Of roughly 8,800 targets only a part is listed; those with a hit were picked by preference. About 0.5% of all pairs of compound and target were hits.
Key:
Experiment in all cases: log2 fold change, soluble protein after heating vs DMSO (PISA); higher = thermal stabilisation; K562 lysate, 10 uM; active = over 0.2 and 3.5 SD of the protein, either way, in both replicates (recomputed)
alvocidib = compound: CN1CC[C@H](c2c(O)cc(O)c3c(=O)cc(-c4ccccc4Cl)oc23)[C@H](O)C1 [alvocidib]
Outline: (§1)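 Pellets of K562 cells were dounce-homogenised in PBS pH 7.4 with 1 mM MgCl2, and the crude extract was held at 1 mg/mL protein for a 30 min treatment with 10 μM compound. Aliquots were heated for 3 min over 48°C-58°C and pooled before NP-40 was added to 0.5% at 4°C. The supernatant from 21,000xg for 90 min was quantified by TMTpro 16plex LC-MS/MS with channel sums equalised. Values are reported from duplicates as log-two fold change in thermal stability relative to solvent controls.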

Tubastatin A = compound: CN1CCc2c(c3ccccc3n2Cc2ccc(C(=O)NO)cc2)C1 [Tubastatin A]
Outline: as §1

[1] = compound: CNC(=O)C1=CC=CC=C1NC2=NC(=NC=C2Cl)NC3=C(C=C(C=C3)N4CCOCC4)OC
Outline: as §1

defactinib = compound: CNC(=O)c1ccc(Nc2ncc(C(F)(F)F)c(NCc3nccnc3N(C)S(C)(=O)=O)n2)cc1 [defactinib]
Outline: as §1

[2] = compound: CNc1nc(-c2ccc3c(N)n[nH]c3c2)cc(N2C[C@@H](C(=O)NC3CCCCC3)CC[C@H]2C)n1
Outline: as §1

encorafenib = compound: COC(=O)N[C@@H](C)CNc1nccc(-c2cn(C(C)C)nc2-c2cc(Cl)cc(NS(C)(=O)=O)c2F)n1 [encorafenib]
Outline: as §1

[3] = compound: COC(=O)[C@H](CCSC)NC(=O)C1=C(C=C(C=C1)NC[C@H](CS)N)C2=CC=CC=C2
Outline: as §1

alisertib = compound: COc1cc(Nc2ncc3c(n2)-c2ccc(Cl)cc2C(c2c(F)cccc2OC)=NC3)ccc1C(=O)O [alisertib]
Outline: as §1

[4] = compound: COc1cc2nc(-c3cc(F)ccc3O)nc(N[C@@H]3CNC[C@H]3C(C)(C)O)c2cc1OC
Outline: as §1

gefitinib = compound: COc1cc2ncnc(Nc3ccc(F)c(Cl)c3)c2cc1OCCCN1CCOCC1 [gefitinib]
Outline: as §1

lapatinib = compound: CS(=O)(=O)CCNCc1ccc(-c2ccc3ncnc(Nc4ccc(OCc5cccc(F)c5)c(Cl)c4)c3c2)o1 [lapatinib]
Outline: as §1

pictilisib = compound: CS(=O)(=O)N1CCN(Cc2cc3nc(-c4cccc5[nH]ncc45)nc(N4CCOCC4)c3s2)CC1 [pictilisib]
Outline: as §1

crizotinib = compound: C[C@@H](Oc1cc(-c2cnn(C3CCNCC3)c2)cnc1N)c1c(Cl)ccc(F)c1Cl [crizotinib]
Outline: as §1

[5] = compound: C[C@H](C1=CC=C(C=C1)C(=O)NC2=C3C=CNC3=NC=C2)N
Outline: as §1

duvelisib = compound: C[C@H](Nc1ncnc2nc[nH]c12)c1cc2cccc(Cl)c2c(=O)n1-c1ccccc1 [duvelisib]
Outline: as §1

gandotinib = compound: Cc1cc(Nc2cc(CN3CCOCC3)c3nc(C)c(Cc4ccc(Cl)cc4F)n3n2)n[nH]1 [gandotinib]
Outline: as §1

tozasertib = compound: Cc1cc(Nc2cc(N3CCN(C)CC3)nc(Sc3ccc(NC(=O)C4CC4)cc3)n2)n[nH]1 [tozasertib]
Outline: as §1

doramapimod = compound: Cc1ccc(-n2nc(C(C)(C)C)cc2NC(=O)Nc2ccc(OCCN3CCOCC3)c3ccccc23)cc1 [doramapimod]
Outline: as §1

bafetinib = compound: Cc1ccc(NC(=O)c2ccc(CN3CC[C@H](N(C)C)C3)c(C(F)(F)F)c2)cc1Nc1nccc(-c2cncnc2)n1 [bafetinib]
Outline: as §1

[6] = compound: Cc1cccc(CC(=O)N2CCc3c2ccc(-c2cn(C)c4ncnc(N)c24)c3F)n1
Outline: as §1

Measured: log2 fold change

EIF3I (UniProt Q13347)
Chain of UniProt Q13347 (Q13347 whole entry, looked up): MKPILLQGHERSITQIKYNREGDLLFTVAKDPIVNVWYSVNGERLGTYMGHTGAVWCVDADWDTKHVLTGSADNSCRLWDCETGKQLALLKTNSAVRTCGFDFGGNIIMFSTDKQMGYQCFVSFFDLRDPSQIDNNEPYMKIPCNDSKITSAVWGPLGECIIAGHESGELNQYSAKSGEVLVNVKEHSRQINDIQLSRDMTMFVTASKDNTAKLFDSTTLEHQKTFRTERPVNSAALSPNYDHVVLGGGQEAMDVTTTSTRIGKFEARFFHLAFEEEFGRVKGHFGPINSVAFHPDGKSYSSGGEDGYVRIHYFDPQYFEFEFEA
inactive: alvocidib 0.034 | Tubastatin A -0.126 | [1] 0.01 | defactinib 0.002 | [2] -0.043 | encorafenib -0.018 | [3] 0.156 | alisertib 0.003 | [4] 0.009 | gefitinib -0.03 | lapatinib -0.009 | pictilisib -0.015 | crizotinib -0.004 | [5] -0.003 | duvelisib -0.009 | gandotinib -0.022 | tozasertib 0.008 | doramapimod 0.029 | bafetinib -0.052 | [6] 0.01

ERAL1 (UniProt O75616)
inactive: alvocidib 0.005 | Tubastatin A -0.151 | [1] -0.03 | defactinib 0.027 | [2] -0.015 | encorafenib -0.018 | [3] 0.058 | alisertib -0.008 | [4] 0.016 | gefitinib 0.02 | lapatinib 0.075 | pictilisib -0.025 | crizotinib -0.035 | [5] -0.152 | duvelisib 0.014 | tozasertib 0.041 | doramapimod 0.006 | bafetinib -0.079 | [6] 0.03
active: gandotinib 0.321

GABPB1 (UniProt Q06547)
inactive: alvocidib 0.181 | Tubastatin A -0.001 | [1] -0.028 | defactinib 0.005 | [2] 0 | encorafenib 0.036 | [3] 0.097 | alisertib -0.016 | [4] -0.043 | gefitinib 0.024 | lapatinib -0.042 | pictilisib -0.052 | crizotinib 0.021 | [5] 0.192 | duvelisib 0.018 | gandotinib -0.194 | tozasertib -0.004 | doramapimod 0.026 | bafetinib -0.071 | [6] -0.082

ERLIN2 (UniProt O94905)
inactive: alvocidib 0.164 | Tubastatin A 0.016 | [1] 0.005 | defactinib 0.002 | [2] 0 | encorafenib 0.045 | [3] -0.164 | alisertib 0 | [4] -0.06 | gefitinib 0.005 | lapatinib -0.015 | pictilisib -0.091 | crizotinib -0.004 | duvelisib 0.003 | gandotinib -0.077 | tozasertib 0.02 | doramapimod 0.043 | bafetinib -0.015 | [6] -0.114
active: [5] 0.304

FAM83A (UniProt Q86UY5)
Chain of UniProt Q86UY5 (Q86UY5 whole entry, looked up): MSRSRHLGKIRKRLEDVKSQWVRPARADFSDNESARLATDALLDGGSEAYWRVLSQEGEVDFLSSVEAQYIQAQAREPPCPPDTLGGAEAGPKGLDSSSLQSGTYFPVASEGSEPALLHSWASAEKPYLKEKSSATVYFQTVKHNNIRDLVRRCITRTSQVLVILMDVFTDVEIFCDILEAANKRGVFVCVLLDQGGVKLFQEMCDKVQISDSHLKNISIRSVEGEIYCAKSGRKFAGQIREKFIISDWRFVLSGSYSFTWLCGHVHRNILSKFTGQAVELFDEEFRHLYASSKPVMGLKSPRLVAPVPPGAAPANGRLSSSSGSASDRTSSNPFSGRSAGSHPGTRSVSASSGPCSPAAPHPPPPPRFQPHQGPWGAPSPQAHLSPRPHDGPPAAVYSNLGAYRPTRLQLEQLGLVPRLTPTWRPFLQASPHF
inactive: alvocidib -0.095 | Tubastatin A -0.039 | [1] 0.061 | defactinib -0.055 | [2] 0.015 | encorafenib 0.02 | [3] 0.07 | alisertib 0.02 | [4] -0.013 | gefitinib 0.017 | lapatinib 0.012 | pictilisib 0.021 | crizotinib 0.086 | [5] -0.142 | duvelisib -0.047 | gandotinib 0.155 | tozasertib -0.013 | doramapimod 0.195 | bafetinib -0.053 | [6] 0.056

EIF2AK1 (UniProt Q9BQI3)
inactive: alvocidib 0.044 | Tubastatin A -0.044 | [1] 0.068 | defactinib -0.021 | [2] -0.028 | encorafenib -0.004 | [3] 0.041 | alisertib -0.004 | [4] 0.122 | gefitinib 0.101 | lapatinib 0.142 | pictilisib -0.022 | crizotinib -0.036 | [5] -0.033 | duvelisib 0.06 | gandotinib -0.009 | tozasertib -0.009 | doramapimod 0.017 | bafetinib -0.068 | [6] 0.062

DST (UniProt Q03001)
inactive: alvocidib -0.047 | Tubastatin A 0.033 | [1] -0.003 | defactinib -0.094 | [2] 0.114 | encorafenib 0.018 | [3] 0.048 | alisertib 0.003 | [4] 0.033 | gefitinib 0.046 | lapatinib -0.019 | pictilisib 0.015 | crizotinib -0.02 | [5] -0.17 | duvelisib 0.018 | gandotinib 0.101 | tozasertib 0.024 | doramapimod 0.023 | bafetinib -0.137 | [6] 0.246

EEF1AKMT4 (UniProt P0DPD7)
inactive: alvocidib -0.029 | Tubastatin A -0.027 | [1] 0.074 | defactinib 0.03 | [2] 0.188 | encorafenib 0.042 | [3] 0.012 | alisertib 0.037 | [4] 0.068 | gefitinib 0.004 | lapatinib -0.052 | pictilisib 0.009 | crizotinib -0.012 | [5] -0.046 | duvelisib -0.038 | gandotinib 0.067 | tozasertib -0.072 | doramapimod -0.038 | bafetinib -0.171 | [6] 0.193

GAPVD1 isoform 6 (UniProt Q14C86)
inactive: alvocidib 0.01 | Tubastatin A -0.112 | [1] 0.015 | defactinib 0.018 | [2] -0.04 | encorafenib 0.014 | [3] 0.097 | alisertib 0.005 | [4] -0.017 | gefitinib -0.012 | lapatinib 0 | pictilisib -0.017 | crizotinib -0.023 | [5] 0.054 | duvelisib 0.011 | gandotinib -0.088 | tozasertib -0.002 | doramapimod 0.025 | bafetinib -0.022 | [6] -0.018

GCN1 (UniProt Q92616)
Chain of UniProt Q92616 (Q92616 whole entry, looked up): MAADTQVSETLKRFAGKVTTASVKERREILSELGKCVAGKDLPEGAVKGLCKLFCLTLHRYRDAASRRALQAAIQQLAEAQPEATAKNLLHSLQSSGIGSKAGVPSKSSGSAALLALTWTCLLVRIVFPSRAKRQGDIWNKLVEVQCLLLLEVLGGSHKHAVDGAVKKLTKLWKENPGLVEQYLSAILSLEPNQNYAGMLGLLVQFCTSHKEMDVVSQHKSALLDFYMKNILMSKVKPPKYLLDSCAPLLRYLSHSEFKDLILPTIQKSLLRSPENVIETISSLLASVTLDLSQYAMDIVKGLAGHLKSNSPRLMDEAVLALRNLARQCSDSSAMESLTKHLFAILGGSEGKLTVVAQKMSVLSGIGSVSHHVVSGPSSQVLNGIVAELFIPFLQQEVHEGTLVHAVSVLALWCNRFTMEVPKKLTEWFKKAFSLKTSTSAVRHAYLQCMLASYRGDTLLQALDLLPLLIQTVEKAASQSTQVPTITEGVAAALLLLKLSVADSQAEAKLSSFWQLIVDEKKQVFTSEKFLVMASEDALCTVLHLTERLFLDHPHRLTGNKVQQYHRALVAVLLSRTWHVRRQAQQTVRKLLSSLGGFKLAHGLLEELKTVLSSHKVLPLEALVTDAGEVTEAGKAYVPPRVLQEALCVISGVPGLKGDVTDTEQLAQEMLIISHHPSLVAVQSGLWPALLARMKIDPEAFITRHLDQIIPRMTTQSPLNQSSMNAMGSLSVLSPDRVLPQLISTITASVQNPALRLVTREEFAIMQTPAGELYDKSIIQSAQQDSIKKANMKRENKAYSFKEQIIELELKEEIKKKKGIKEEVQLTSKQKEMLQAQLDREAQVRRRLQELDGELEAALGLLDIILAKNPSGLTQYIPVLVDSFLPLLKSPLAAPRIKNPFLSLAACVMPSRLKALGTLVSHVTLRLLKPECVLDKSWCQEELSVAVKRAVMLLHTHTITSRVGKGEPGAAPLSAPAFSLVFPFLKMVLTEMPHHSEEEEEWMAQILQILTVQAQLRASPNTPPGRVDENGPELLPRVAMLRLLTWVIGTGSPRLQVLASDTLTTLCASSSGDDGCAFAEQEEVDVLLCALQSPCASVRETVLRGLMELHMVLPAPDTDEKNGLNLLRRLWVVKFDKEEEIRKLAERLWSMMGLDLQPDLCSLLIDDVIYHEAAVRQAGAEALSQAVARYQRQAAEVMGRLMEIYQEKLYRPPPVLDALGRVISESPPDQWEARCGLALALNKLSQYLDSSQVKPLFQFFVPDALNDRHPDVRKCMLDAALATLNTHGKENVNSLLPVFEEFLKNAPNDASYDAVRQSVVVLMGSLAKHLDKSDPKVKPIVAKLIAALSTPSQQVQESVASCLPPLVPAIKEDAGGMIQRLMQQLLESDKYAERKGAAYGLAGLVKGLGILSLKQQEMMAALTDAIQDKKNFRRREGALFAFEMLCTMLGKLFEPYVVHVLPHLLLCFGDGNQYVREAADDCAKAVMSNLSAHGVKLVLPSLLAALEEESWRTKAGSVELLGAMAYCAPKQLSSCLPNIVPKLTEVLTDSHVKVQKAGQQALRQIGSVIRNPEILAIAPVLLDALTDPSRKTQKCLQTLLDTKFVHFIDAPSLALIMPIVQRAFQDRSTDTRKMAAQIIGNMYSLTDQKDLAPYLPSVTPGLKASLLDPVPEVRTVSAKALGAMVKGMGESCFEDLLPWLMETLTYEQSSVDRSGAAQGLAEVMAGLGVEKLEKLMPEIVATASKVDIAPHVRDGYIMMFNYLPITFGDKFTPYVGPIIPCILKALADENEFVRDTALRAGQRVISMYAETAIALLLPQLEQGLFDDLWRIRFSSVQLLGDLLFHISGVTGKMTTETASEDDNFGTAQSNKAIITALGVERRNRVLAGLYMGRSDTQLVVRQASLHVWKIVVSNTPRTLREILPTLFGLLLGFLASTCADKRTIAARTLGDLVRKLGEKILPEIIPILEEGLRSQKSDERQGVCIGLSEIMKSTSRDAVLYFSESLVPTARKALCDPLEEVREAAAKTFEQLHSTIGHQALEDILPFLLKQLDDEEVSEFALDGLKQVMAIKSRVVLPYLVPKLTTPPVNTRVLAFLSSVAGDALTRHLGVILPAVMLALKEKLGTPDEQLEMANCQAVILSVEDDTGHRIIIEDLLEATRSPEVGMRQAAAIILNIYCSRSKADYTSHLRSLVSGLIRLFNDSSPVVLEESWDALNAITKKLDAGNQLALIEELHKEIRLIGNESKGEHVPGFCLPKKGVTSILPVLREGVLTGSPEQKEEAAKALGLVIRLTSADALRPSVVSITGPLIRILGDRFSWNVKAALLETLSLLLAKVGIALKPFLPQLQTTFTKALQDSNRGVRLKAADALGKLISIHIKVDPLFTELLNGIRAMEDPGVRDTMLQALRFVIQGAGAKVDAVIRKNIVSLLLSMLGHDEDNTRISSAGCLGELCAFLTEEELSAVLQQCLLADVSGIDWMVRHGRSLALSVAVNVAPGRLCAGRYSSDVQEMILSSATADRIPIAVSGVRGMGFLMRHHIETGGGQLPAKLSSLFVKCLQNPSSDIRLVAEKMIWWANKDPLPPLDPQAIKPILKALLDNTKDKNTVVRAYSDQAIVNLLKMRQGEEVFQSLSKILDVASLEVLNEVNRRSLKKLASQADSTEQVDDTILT
inactive: alvocidib 0.036 | Tubastatin A -0.181 | [1] 0.001 | defactinib 0.037 | [2] -0.023 | encorafenib 0.014 | [3] 0.147 | alisertib 0.023 | [4] 0.006 | gefitinib -0.004 | lapatinib -0.034 | pictilisib -0.027 | crizotinib -0.125 | [5] -0.002 | duvelisib 0.008 | gandotinib -0.121 | tozasertib 0.017 | doramapimod 0.019 | bafetinib -0.049 | [6] 0.053

FANCD2 isoform 1 (UniProt Q9BXW9)
Chain of UniProt Q9BXW9 (Q9BXW9 whole entry, looked up): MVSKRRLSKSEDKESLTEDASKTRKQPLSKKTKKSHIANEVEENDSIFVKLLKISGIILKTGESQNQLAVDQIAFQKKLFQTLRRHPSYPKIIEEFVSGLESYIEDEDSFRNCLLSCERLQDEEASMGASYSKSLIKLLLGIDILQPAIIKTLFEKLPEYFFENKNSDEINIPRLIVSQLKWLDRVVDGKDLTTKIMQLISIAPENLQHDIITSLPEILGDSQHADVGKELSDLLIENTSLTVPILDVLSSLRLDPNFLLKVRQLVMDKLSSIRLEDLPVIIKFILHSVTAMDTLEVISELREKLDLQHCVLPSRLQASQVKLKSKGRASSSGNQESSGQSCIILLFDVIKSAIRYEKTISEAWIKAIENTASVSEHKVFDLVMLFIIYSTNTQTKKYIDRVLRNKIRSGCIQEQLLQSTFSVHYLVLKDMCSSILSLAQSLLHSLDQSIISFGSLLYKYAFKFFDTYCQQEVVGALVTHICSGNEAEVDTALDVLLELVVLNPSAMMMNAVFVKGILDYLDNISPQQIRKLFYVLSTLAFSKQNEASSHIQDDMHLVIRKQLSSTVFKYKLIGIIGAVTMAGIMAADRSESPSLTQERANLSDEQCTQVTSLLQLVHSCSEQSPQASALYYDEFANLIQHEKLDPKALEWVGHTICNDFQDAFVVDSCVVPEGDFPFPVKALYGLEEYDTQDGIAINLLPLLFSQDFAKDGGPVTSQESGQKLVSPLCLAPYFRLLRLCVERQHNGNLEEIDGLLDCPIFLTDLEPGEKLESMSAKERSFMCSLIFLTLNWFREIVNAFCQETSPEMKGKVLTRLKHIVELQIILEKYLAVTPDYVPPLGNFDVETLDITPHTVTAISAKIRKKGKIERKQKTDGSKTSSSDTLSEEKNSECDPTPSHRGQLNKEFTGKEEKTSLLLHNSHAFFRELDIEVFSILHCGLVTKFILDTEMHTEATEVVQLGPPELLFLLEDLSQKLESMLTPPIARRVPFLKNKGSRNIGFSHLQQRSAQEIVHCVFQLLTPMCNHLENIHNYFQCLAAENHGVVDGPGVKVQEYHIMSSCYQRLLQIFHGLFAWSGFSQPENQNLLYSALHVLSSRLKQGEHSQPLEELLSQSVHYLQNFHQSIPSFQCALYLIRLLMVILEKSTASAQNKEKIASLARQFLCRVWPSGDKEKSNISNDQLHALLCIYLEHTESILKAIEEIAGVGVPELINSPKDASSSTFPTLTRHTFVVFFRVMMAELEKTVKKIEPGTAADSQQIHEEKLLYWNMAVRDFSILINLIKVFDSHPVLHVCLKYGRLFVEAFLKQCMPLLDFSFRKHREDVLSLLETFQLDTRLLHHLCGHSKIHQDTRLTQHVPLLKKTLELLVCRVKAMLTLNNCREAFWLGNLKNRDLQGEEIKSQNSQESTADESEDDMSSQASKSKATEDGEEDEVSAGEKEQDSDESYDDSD
inactive: alvocidib 0 | Tubastatin A -0.082 | [1] -0.001 | defactinib -0.044 | [2] 0.147 | encorafenib -0.059 | [3] 0.096 | alisertib 0.001 | [4] 0.023 | gefitinib 0.009 | lapatinib -0.092 | pictilisib -0.037 | crizotinib -0.221 | [5] -0.086 | duvelisib -0.032 | gandotinib 0.132 | tozasertib -0.069 | doramapimod -0.023 | bafetinib -0.079
active: [6] 0.279

ERLIN1 (UniProt O75477)
inactive: alvocidib 0.006 | Tubastatin A -0.058 | [1] -0.001 | defactinib -0.024 | [2] -0.066 | encorafenib 0.086 | alisertib -0.007 | [4] -0.028 | gefitinib 0.035 | lapatinib -0.041 | pictilisib -0.01 | crizotinib 0.032 | [5] -0.094 | duvelisib -0.011 | gandotinib 0.033 | tozasertib 0.019 | doramapimod 0.048 | bafetinib -0.027 | [6] 0.03
active: [3] -0.216

FAM118A (UniProt Q9NWS6)
inactive: alvocidib 0.006 | Tubastatin A -0.153 | [1] 0.077 | defactinib -0.007 | [2] 0.002 | encorafenib -0.017 | [3] 0.002 | alisertib 0.008 | [4] 0.03 | gefitinib 0.003 | lapatinib 0.02 | pictilisib -0.006 | crizotinib -0.054 | [5] -0.09 | duvelisib 0.019 | gandotinib 0.002 | tozasertib -0.016 | doramapimod -0.013 | bafetinib -0.059 | [6] 0.118

EPN2 (UniProt O95208)
active: [5] -0.407
inactive: alvocidib -0.079 | Tubastatin A -0.008 | [1] 0.001 | defactinib 0.005 | [2] 0.009 | encorafenib 0.016 | [3] -0.051 | alisertib 0.002 | [4] 0.03 | gefitinib -0.014 | lapatinib -0.007 | pictilisib -0.037 | crizotinib -0.009 | duvelisib 0.055 | gandotinib 0.165 | tozasertib -0.036 | doramapimod 0.065 | bafetinib -0.027 | [6] 0.093

EDC3 (UniProt Q96F86)
inactive: alvocidib -0.045 | Tubastatin A -0.1 | [1] 0.003 | defactinib 0.009 | [2] 0.038 | encorafenib 0.019 | [3] -0.071 | alisertib 0.025 | [4] -0.02 | gefitinib -0.042 | lapatinib -0.007 | pictilisib -0.034 | crizotinib -0.012 | [5] -0.021 | duvelisib 0.014 | gandotinib 0.032 | tozasertib -0.007 | doramapimod 0.024 | bafetinib -0.008 | [6] -0.003

FREM2 (UniProt Q5SZK8)
inactive: alvocidib -0.114 | Tubastatin A 0.068 | [1] -0.034 | defactinib -0.005 | [2] -0.038 | encorafenib 0.031 | [3] -0.022 | alisertib 0.098 | [4] -0.013 | gefitinib 0.164 | lapatinib -0.077 | pictilisib 0.046 | crizotinib -0.095 | duvelisib 0.06 | gandotinib 0.172 | tozasertib 0.104 | doramapimod 0.07 | bafetinib -0.135 | [6] 0.218
active: [5] -0.318

Source: the supplement of paper PMC10849652
